# Results taken from the supplement of paper PMC8728848.
# Many of the other results were omitted from the sample, so the strongest signals are more common in it than they were.
# B1: ArathEULS3 TAP (Arabidopsis thaliana) (protein)
# chain: IDENLYFQGGSMDEKTTGWRGGHVVEGLAGELEQLRARLEHHPQGQREPGGGGSLEITSLYKKAGFMEHHHQHHRHHQRDDGEDDRQSFGVPPPHVDAPPQPHGLYQSQPHFDPYAPTPQAPAPYRSETQFEPHAPPPYRSEPYFETPAPPPSFGHVSHVGHQSPNESYPPEHHRYGGYQQPSNSLLESHGDHSGVTHVAHHSSNQPQSSSGVYHKPDENRLPDNLAGLAGRATVKVYSKAEPNYNLTIRDGKVILAPADPSDEAQHWYKDEKYSTKVKDADGHPCFALVNKATGEAMKHSVGATHPVHLIRYVPDKLDESVLWTESKDFGDGYRTIRMVNNTRLNVDAYHGDSKSGGVRDGTTIVLWDWNKGDNQLWKIFPF
# Experiments:
# Assay in all cases: glycan array binding signal (z-score within array); higher = stronger binding
# Settings in all cases: glycan notation: IUPAC condensed, linker removed
# Fuc(a1-2)Gal(b1-3)GlcNAc = molecular target: Fuc(a1-2)Gal(b1-3)GlcNAc
# Method in brief: (§1)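 From the Consortium for Functional Glycomics database, 3228 arrays were curated, keeping only those whose protein sequence was available. Binding is given as a within-array Z-score averaged across arrays sharing a protein sequence and across linkers. Negative Z-scores can be read as non-binding.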
# [1] = molecular target: Fuc(a1-2)Gal(b1-3)GlcNAc(b1-3)Gal(b1-4)Glc
# Method in brief: as §1
# [2] = molecular target: Fuc(a1-2)Gal(b1-4)GlcNAc(b1-3)Gal(b1-4)GlcNAc(b1-2)Man(a1-3)[Fuc(a1-2)Gal(b1-4)GlcNAc(b1-3)Gal(b1-4)GlcNAc(b1-2)Man(a1-6)]Man(b1-4)GlcNAc(b1-4)GlcNAc
# Method in brief: as §1
# [3] = molecular target: Fuc(a1-2)Gal(b1-4)[Fuc(a1-3)]GlcNAc(b1-2)Man(a1-3)[Fuc(a1-2)Gal(b1-4)[Fuc(a1-3)]GlcNAc(b1-2)Man(a1-6)]Man(b1-4)GlcNAc(b1-4)[Fuc(a1-6)]GlcNAc
# Method in brief: as §1
# [4] = molecular target: Fuc(a1-2)Gal(b1-4)[Fuc(a1-3)]GlcNAc(b1-3)Gal(b1-4)[Fuc(a1-3)]GlcNAc
# Method in brief: as §1
# [5] = molecular target: Fuc(a1-2)Gal(b1-4)[Fuc(a1-3)]GlcNAc(b1-3)GalNAc
# Method in brief: as §1
# [6] = molecular target: Fuc(a1-2)Gal6S(b1-3)GlcNAc6S
# Method in brief: as §1
# Fuc(a1-2)Gal6S(b1-4)Glc = molecular target: Fuc(a1-2)Gal6S(b1-4)Glc
# Method in brief: as §1
# [7] = molecular target: Fuc(a1-2)[Gal(a1-3)]Gal(b1-4)GlcNAc(b1-2)Man(a1-3)[Fuc(a1-2)[Gal(a1-3)]Gal(b1-4)GlcNAc(b1-2)Man(a1-6)]Man(b1-4)GlcNAc(b1-4)GlcNAc
# Method in brief: as §1
# [8] = molecular target: Fuc(a1-2)[GalNAc(a1-3)]Gal(b1-4)GlcNAc(b1-2)Man
# Method in brief: as §1
# [9] = molecular target: Fuc(a1-3)[Gal(b1-4)]GlcNAc(b1-2)Man(a1-3)[Fuc(a1-3)[Gal(b1-4)]GlcNAc(b1-2)Man(a1-6)]Man(b1-4)GlcNAc(b1-4)GlcNAc
# Method in brief: as §1
# [10] = molecular target: Fuc(a1-3)[Gal(b1-4)]GlcNAc6S
# Method in brief: as §1
# [11] = molecular target: Fuc(a1-3)[Gal3S(b1-4)]GlcNAc6S
# Method in brief: as §1
# Gal(a1-3)Gal = molecular target: Gal(a1-3)Gal
# Method in brief: as §1
# [12] = molecular target: Gal(a1-3)Gal(b1-3)GlcNAc(b1-3)GalNAc
# Method in brief: as §1
# Gal(a1-3)GalNAc = molecular target: Gal(a1-3)GalNAc
# Method in brief: as §1
# [13] = molecular target: Gal(a1-3)[Gal(a1-4)]Gal(b1-4)GlcNAc
# Method in brief: as §1
# [14] = molecular target: Gal(b1-3)GalNAc(b1-3)Gal(a1-4)Gal(b1-4)Glc
# Method in brief: as §1
# [15] = molecular target: Gal(b1-3)GlcNAc(a1-6)Gal(b1-4)GlcNAc
# Method in brief: as §1
# [16] = molecular target: Gal(b1-3)[Fuc(a1-4)]GlcNAc(b1-3)Gal(b1-3)[Fuc(a1-4)]GlcNAc
# Method in brief: as §1
# [17] = molecular target: Gal(b1-4)GlcNAc(b1-2)[Gal(b1-4)GlcNAc(b1-6)]Man(a1-6)[Gal(b1-4)GlcNAc(b1-2)Man(a1-3)]Man(b1-4)GlcNAc(b1-4)[Fuc(a1-6)]GlcNAc
# Method in brief: as §1
# [18] = molecular target: Gal(b1-4)GlcNAc(b1-3)Gal(b1-3)GlcNAc
# Method in brief: as §1
# [19] = molecular target: Gal(b1-4)GlcNAc(b1-3)Gal(b1-4)Glc
# Method in brief: as §1
# [20] = molecular target: Gal(b1-4)GlcNAc(b1-3)Gal(b1-4)GlcNAc(b1-3)Gal(b1-4)GlcNAc
# Method in brief: as §1
# [21] = molecular target: Gal(b1-4)GlcNAc(b1-6)Gal(b1-4)GlcNAc
# Method in brief: as §1
# [22] = molecular target: Gal(b1-4)GlcNAc(b1-6)GalNAc
# Method in brief: as §1
# Gal3S(b1-3)GlcNAc = molecular target: Gal3S(b1-3)GlcNAc
# Method in brief: as §1
# Gal3S(b1-4)Glc = molecular target: Gal3S(b1-4)Glc
# Method in brief: as §1
# Gal3S4S(b1-4)GlcNAc = molecular target: Gal3S4S(b1-4)GlcNAc
# Method in brief: as §1
# Gal4S(b1-4)GlcNAc = molecular target: Gal4S(b1-4)GlcNAc
# Method in brief: as §1
binder,measurement,setting,value
B1,glycan array binding signal (z-score),Fuc(a1-2)Gal(b1-3)GlcNAc,0.613
same,glycan array binding signal (z-score),[1],-0.174
same,glycan array binding signal (z-score),[2],2.35
same,glycan array binding signal (z-score),[3],1.46
same,glycan array binding signal (z-score),[4],0.109
same,glycan array binding signal (z-score),[5],-0.688
same,glycan array binding signal (z-score),[6],-0.204
same,glycan array binding signal (z-score),Fuc(a1-2)Gal6S(b1-4)Glc,1.85
same,glycan array binding signal (z-score),[7],-0.837
same,glycan array binding signal (z-score),[8],0.256
same,glycan array binding signal (z-score),[9],-0.853
same,glycan array binding signal (z-score),[10],2.6
same,glycan array binding signal (z-score),[11],0.828
same,glycan array binding signal (z-score),Gal(a1-3)Gal,3.3
same,glycan array binding signal (z-score),[12],0.549
same,glycan array binding signal (z-score),Gal(a1-3)GalNAc,-0.474
same,glycan array binding signal (z-score),[13],2.15
same,glycan array binding signal (z-score),[14],0.136
same,glycan array binding signal (z-score),[15],-0.499
same,glycan array binding signal (z-score),[16],-0.335
same,glycan array binding signal (z-score),[17],0.941
same,glycan array binding signal (z-score),[18],-0.688
same,glycan array binding signal (z-score),[19],-0.967
same,glycan array binding signal (z-score),[20],0.391
same,glycan array binding signal (z-score),[21],1.18
same,glycan array binding signal (z-score),[22],1.1
same,glycan array binding signal (z-score),Gal3S(b1-3)GlcNAc,-0.162
same,glycan array binding signal (z-score),Gal3S(b1-4)Glc,0.159
same,glycan array binding signal (z-score),Gal3S4S(b1-4)GlcNAc,4.33
same,glycan array binding signal (z-score),Gal4S(b1-4)GlcNAc,0.737
